Laboratory results taken from PubChem BioAssay (NCI).
About 83,000 compounds went through this panel and 20% of them were active in at least one assay; those are over-represented in the sample as a whole.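 The endpoint reported here, percent growth, reads 100 for growth as untreated, 0 for no net growth and -100 for all cells dead.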 Active and inactive are the calls of the source. How the source made its calls: active means growth percent below 10; inactive means the rest.

Tests used:
Experiment in all cases: NCI-60 one-dose screen, 48 h (100 = growth as untreated, 0 = no growth, -100 = all killed)
Settings in all cases: 10 µM unless noted
[1] = test system: SR leukemia
[2] = test system: RPMI-8226 leukemia
[3] = test system: OVCAR-8 ovarian
[4] = test system: OVCAR-5 ovarian
[5] = test system: SK-OV-3 ovarian
[6] = test system: IGROV1 ovarian
[7] = test system: OVCAR-3 ovarian
[8] = test system: HS 578T breast
[9] = test system: NCI/ADR-RES ovarian
[10] = test system: T-47D breast
[11] = test system: BT-549 breast
[12] = test system: MDA-MB-435 melanoma
[13] = test system: SW-620 colon
[14] = test system: MCF7 breast
[15] = test system: HCT-116 colon
[16] = test system: HCC-2998 colon
[17] = test system: KM12 colon

Measured: growth

O=C1Nc2ccccc2/C1=C/C(=O)c1ccc(N2CCCCC2)cc1
active: [13] -22.7%
inactive: [1] 16.9% | [2] 26.9% | [3] 54.9% | [4] 104% | [5] 100% | [6] 50% | [7] 10.4% | [8] 93.4% | [9] 90.3% | [10] 59.9% | [11] 90.8% | [12] 88.2% | [14] 68.9% | [15] 92.7% | [16] 105% | [17] 90.5%

CCOC(=O)c1cc(C(=O)c2ccc(OC)c(OC)c2)n2ccc(-c3ccccn3)cc12
active: [5] 6.14%
inactive: [1] 75.8% | [2] 72.9% | [3] 37% | [4] 84% | [6] 54.7% | [7] 78.5% | [8] 64.2% | [9] 65.6% | [10] 23.1% | [11] 93.6% | [12] 70.7% | [13] 58.6% | [14] 73.3% | [15] 99.9% | [16] 90.5% | [17] 77.4%

COc1ncc(-c2ccc3nc(N)n(-c4ccccc4C(F)(F)F)c(=O)c3c2)cc1S(=O)(=O)Nc1ccc(F)cc1F
inactive: [1] 39% | [3] 50.1% | [4] 14.7% | [5] 72.1% | [8] 42.3% | [9] 25.4% | [10] 30.3% | [11] 49.1% | [12] 31.2% | [13] 34.2% | [14] 43.7% | [15] 32.5% | [16] 39.7% | [17] 21.1%
active: [2] 2.65% | [6] 8.17% | [7] 6.35%

C=C(C)[C@@H]1CC[C@]2(C)[C@H](CC[C@@H]3[C@@H]([C@@](C)(O)CCC=C(C)C)CC[C@]32C)[C@@]1(C)CCC(=O)O
inactive: [1] 21.4% [100 µM] | [3] 14.8% [100 µM] | [5] 18.4% [100 µM] | [10] 17% [100 µM]
active: [2] 0.565% [100 µM] | [4] 3.52% [100 µM] | [6] -24.2% [100 µM] | [7] -70.2% [100 µM] | [8] -16.7% [100 µM] | [9] 6.42% [100 µM] | [11] -22% [100 µM] | [12] -36.7% [100 µM] | [13] 0.938% [100 µM] | [14] 7.92% [100 µM] | [15] -39.4% [100 µM] | [16] -37.4% [100 µM] | [17] -55.2% [100 µM]

C[C@H]1[C@H](C)CC[C@]2(C(=O)N3CCN(C)CC3)CC[C@]3(C)C(=CC[C@@H]4[C@@]5(C)C/C(=C/c6ccco6)C(=O)C(C)(C)[C@@H]5CC[C@]43C)[C@H]12
inactive: [1] 32% [100 µM] | [2] 19.5% [100 µM] | [3] 25.4% [100 µM] | [4] 63.5% [100 µM] | [5] 59.3% [100 µM] | [7] 40.1% [100 µM] | [8] 53.2% [100 µM] | [9] 37.9% [100 µM] | [10] 20.3% [100 µM] | [11] 50.8% [100 µM] | [12] 42.6% [100 µM] | [13] 39.9% [100 µM] | [14] 23.9% [100 µM] | [15] 19% [100 µM] | [16] 38.2% [100 µM] | [17] 35.7% [100 µM]
active: [6] 3.24% [100 µM]

CC1(C)CC[C@]2(C(=O)OC(=O)[C@]34CCC(C)(C)C[C@@H]3C3=CC[C@@H]5[C@@]6(C)CCC(=O)C(C)(C)[C@@H]6CC[C@@]5(C)[C@]3(C)CC4)CC[C@]3(C)C(=CC[C@@H]4[C@@]5(C)CCC(=O)C(C)(C)[C@@H]5CC[C@]43C)[C@H]2C1
inactive: [1] 65% [100 µM] | [2] 61% [100 µM] | [3] 59.8% [100 µM] | [4] 98.3% [100 µM] | [5] 72.9% [100 µM] | [6] 84.4% [100 µM] | [7] 74% [100 µM] | [8] 57.3% [100 µM] | [9] 69.5% [100 µM] | [10] 48.1% [100 µM] | [11] 75.3% [100 µM] | [12] 63.2% [100 µM] | [13] 70% [100 µM] | [14] 51.8% [100 µM] | [15] 41% [100 µM] | [16] 98.2% [100 µM] | [17] 67.2% [100 µM]

Cc1cnc(N)nc1OCC(C)(C)CNC(=O)c1cccc(-c2ccc(S(=O)(=O)Nc3ccc4c(c3)N(C(=O)C3CC3)CCC4)cc2)c1
inactive: [1] 79.9% | [2] 44.6% | [3] 62.3% | [4] 79.4% | [5] 68.2% | [6] 63.4% | [7] 68.2% | [8] 64.4% | [9] 105% | [10] 20% | [11] 78% | [12] 50.4% | [13] 73.9% | [14] 43.6% | [15] 61.3% | [16] 72.6% | [17] 61.8%

Cc1cc(C)c(S(=O)(=O)/N=c2/n(-c3ccccc3)nc3n2CCN3C2=NCCN2)c(C)c1
inactive: [1] 39.9% | [2] 76% | [3] 86.7% | [4] 86.5% | [5] 83.2% | [6] 65.5% | [7] 88.7% | [8] 79.3% | [9] 89.1% | [10] 77.8% | [11] 73.8% | [12] 69.5% | [13] 84.8% | [14] 90.8% | [15] 55.7% | [16] 61.5% | [17] 85.4%

C=CCc1nc2ccccc2s1
inactive: [1] 98.9% | [2] 92.4% | [3] 98% | [4] 101% | [5] 110% | [6] 74.6% | [7] 114% | [8] 102% | [9] 111% | [10] 75.5% | [11] 101% | [12] 116% | [13] 98.9% | [14] 40.6% | [15] 104% | [16] 114% | [17] 107%

C=C(C)[C@@H]1CC[C@]2(C(N)=O)CC[C@]3(C)[C@H](CC[C@@H]4[C@@]5(C)CC[C@H](O)C(C)(C)[C@@H]5CC[C@]43C)[C@@H]12
active: [2] -19.8% [100 µM] | [3] -64.8% [100 µM] | [4] -21.6% [100 µM] | [5] -45.7% [100 µM] | [6] -58.1% [100 µM] | [7] -46.6% [100 µM] | [8] -1.7% [100 µM] | [9] -8.91% [100 µM] | [10] -24.8% [100 µM] | [11] -21.6% [100 µM] | [12] -4.44% [100 µM] | [13] -4.49% [100 µM] | [14] -12.5% [100 µM] | [15] -24.8% [100 µM] | [16] -39% [100 µM] | [17] -63.5% [100 µM]
inactive: [1] 15.5% [100 µM]

Clc1ccc(/C=N/Nc2nc3ccccc3s2)c(Cl)c1
inactive: [1] 91% | [2] 91.2% | [3] 79.3% | [4] 103% | [5] 74% | [6] 67% | [7] 87.3% | [8] 84.8% | [9] 89.7% | [10] 74.4% | [11] 115% | [12] 91.9% | [13] 79.3% | [15] 80.6% | [16] 101% | [17] 94%

C=C(C)[C@@H]1CC[C@]2(C(=O)OC)CC[C@]3(C)[C@H](CC[C@@H]4[C@@](C)(CCc5nn[nH]n5)[C@H](C(=C)C)CC[C@]43C)[C@@H]12
active: [2] -0.796% [100 µM] | [3] 7.09% [100 µM] | [4] 5.88% [100 µM] | [5] -2.47% [100 µM] | [6] -8.32% [100 µM] | [7] -60.4% [100 µM] | [8] -31% [100 µM] | [9] -7.5% [100 µM] | [10] -5.51% [100 µM] | [11] -12.1% [100 µM] | [12] -54% [100 µM] | [13] -19.6% [100 µM] | [14] 5.06% [100 µM] | [15] -21.5% [100 µM] | [16] -53.5% [100 µM] | [17] -43.7% [100 µM]
inactive: [1] 21.7% [100 µM]

CC1(C)C(=O)/C(=C\c2ccco2)C[C@]2(C)[C@H]3CC=C4[C@@H]5C[C@](C)(C(=O)O)CC[C@]5(C)CC[C@@]4(C)[C@]3(C)CC[C@@H]12
inactive: [1] 46.8% [100 µM]
active: [2] 0.425% [100 µM] | [3] -46.1% [100 µM] | [4] -46.2% [100 µM] | [5] -77.2% [100 µM] | [6] -61.9% [100 µM] | [7] -60.1% [100 µM] | [8] -16.2% [100 µM] | [9] -49.5% [100 µM] | [10] -8.17% [100 µM] | [11] -62.6% [100 µM] | [12] -75.1% [100 µM] | [13] -63.6% [100 µM] | [14] -43.1% [100 µM] | [15] -67% [100 µM] | [16] -90.1% [100 µM] | [17] -77.5% [100 µM]
